In this test the target is Histone-lysine N-methyltransferase 2A (Homo sapiens) (UniProt Q03164). Put plainly: Confirmation of Inhibitors Targeting the Menin-MLL Interaction in MLL Related Leukemias: Competition With Fluorescein Labeled MLL-derived Peptide. To be noted: Fluorescence polarization, fluorescein-MLL peptide displacement from menin. (In general: Fluorescence polarisation rises when a labelled molecule tumbles more slowly, as on binding a larger partner.)

Results filed as inconclusive are left out. Active and inactive are the calls of the source. The call rests on the fitted dose curve; in most records, active means well fitted inhibition curve with a large enough effect in the polarisation, with a control signal flat (not every such curve was filed as active); inconclusive means small, poorly fitted or top-dose-only effect, or effect the other way, or a change in a side signal; inactive means no such curve, though single readings can be large or run the other way; the % refers to the polarisation.

Data on 1 compound can be found in PubChem BioAssay AID2783 (National Center for Advancing Translational Sciences (NCATS), 2010).
Potency means the concentration at half of the fitted maximal effect.

Chain of Histone-lysine N-methyltransferase 2A (Homo sapiens) (Q03164 whole entry, looked up): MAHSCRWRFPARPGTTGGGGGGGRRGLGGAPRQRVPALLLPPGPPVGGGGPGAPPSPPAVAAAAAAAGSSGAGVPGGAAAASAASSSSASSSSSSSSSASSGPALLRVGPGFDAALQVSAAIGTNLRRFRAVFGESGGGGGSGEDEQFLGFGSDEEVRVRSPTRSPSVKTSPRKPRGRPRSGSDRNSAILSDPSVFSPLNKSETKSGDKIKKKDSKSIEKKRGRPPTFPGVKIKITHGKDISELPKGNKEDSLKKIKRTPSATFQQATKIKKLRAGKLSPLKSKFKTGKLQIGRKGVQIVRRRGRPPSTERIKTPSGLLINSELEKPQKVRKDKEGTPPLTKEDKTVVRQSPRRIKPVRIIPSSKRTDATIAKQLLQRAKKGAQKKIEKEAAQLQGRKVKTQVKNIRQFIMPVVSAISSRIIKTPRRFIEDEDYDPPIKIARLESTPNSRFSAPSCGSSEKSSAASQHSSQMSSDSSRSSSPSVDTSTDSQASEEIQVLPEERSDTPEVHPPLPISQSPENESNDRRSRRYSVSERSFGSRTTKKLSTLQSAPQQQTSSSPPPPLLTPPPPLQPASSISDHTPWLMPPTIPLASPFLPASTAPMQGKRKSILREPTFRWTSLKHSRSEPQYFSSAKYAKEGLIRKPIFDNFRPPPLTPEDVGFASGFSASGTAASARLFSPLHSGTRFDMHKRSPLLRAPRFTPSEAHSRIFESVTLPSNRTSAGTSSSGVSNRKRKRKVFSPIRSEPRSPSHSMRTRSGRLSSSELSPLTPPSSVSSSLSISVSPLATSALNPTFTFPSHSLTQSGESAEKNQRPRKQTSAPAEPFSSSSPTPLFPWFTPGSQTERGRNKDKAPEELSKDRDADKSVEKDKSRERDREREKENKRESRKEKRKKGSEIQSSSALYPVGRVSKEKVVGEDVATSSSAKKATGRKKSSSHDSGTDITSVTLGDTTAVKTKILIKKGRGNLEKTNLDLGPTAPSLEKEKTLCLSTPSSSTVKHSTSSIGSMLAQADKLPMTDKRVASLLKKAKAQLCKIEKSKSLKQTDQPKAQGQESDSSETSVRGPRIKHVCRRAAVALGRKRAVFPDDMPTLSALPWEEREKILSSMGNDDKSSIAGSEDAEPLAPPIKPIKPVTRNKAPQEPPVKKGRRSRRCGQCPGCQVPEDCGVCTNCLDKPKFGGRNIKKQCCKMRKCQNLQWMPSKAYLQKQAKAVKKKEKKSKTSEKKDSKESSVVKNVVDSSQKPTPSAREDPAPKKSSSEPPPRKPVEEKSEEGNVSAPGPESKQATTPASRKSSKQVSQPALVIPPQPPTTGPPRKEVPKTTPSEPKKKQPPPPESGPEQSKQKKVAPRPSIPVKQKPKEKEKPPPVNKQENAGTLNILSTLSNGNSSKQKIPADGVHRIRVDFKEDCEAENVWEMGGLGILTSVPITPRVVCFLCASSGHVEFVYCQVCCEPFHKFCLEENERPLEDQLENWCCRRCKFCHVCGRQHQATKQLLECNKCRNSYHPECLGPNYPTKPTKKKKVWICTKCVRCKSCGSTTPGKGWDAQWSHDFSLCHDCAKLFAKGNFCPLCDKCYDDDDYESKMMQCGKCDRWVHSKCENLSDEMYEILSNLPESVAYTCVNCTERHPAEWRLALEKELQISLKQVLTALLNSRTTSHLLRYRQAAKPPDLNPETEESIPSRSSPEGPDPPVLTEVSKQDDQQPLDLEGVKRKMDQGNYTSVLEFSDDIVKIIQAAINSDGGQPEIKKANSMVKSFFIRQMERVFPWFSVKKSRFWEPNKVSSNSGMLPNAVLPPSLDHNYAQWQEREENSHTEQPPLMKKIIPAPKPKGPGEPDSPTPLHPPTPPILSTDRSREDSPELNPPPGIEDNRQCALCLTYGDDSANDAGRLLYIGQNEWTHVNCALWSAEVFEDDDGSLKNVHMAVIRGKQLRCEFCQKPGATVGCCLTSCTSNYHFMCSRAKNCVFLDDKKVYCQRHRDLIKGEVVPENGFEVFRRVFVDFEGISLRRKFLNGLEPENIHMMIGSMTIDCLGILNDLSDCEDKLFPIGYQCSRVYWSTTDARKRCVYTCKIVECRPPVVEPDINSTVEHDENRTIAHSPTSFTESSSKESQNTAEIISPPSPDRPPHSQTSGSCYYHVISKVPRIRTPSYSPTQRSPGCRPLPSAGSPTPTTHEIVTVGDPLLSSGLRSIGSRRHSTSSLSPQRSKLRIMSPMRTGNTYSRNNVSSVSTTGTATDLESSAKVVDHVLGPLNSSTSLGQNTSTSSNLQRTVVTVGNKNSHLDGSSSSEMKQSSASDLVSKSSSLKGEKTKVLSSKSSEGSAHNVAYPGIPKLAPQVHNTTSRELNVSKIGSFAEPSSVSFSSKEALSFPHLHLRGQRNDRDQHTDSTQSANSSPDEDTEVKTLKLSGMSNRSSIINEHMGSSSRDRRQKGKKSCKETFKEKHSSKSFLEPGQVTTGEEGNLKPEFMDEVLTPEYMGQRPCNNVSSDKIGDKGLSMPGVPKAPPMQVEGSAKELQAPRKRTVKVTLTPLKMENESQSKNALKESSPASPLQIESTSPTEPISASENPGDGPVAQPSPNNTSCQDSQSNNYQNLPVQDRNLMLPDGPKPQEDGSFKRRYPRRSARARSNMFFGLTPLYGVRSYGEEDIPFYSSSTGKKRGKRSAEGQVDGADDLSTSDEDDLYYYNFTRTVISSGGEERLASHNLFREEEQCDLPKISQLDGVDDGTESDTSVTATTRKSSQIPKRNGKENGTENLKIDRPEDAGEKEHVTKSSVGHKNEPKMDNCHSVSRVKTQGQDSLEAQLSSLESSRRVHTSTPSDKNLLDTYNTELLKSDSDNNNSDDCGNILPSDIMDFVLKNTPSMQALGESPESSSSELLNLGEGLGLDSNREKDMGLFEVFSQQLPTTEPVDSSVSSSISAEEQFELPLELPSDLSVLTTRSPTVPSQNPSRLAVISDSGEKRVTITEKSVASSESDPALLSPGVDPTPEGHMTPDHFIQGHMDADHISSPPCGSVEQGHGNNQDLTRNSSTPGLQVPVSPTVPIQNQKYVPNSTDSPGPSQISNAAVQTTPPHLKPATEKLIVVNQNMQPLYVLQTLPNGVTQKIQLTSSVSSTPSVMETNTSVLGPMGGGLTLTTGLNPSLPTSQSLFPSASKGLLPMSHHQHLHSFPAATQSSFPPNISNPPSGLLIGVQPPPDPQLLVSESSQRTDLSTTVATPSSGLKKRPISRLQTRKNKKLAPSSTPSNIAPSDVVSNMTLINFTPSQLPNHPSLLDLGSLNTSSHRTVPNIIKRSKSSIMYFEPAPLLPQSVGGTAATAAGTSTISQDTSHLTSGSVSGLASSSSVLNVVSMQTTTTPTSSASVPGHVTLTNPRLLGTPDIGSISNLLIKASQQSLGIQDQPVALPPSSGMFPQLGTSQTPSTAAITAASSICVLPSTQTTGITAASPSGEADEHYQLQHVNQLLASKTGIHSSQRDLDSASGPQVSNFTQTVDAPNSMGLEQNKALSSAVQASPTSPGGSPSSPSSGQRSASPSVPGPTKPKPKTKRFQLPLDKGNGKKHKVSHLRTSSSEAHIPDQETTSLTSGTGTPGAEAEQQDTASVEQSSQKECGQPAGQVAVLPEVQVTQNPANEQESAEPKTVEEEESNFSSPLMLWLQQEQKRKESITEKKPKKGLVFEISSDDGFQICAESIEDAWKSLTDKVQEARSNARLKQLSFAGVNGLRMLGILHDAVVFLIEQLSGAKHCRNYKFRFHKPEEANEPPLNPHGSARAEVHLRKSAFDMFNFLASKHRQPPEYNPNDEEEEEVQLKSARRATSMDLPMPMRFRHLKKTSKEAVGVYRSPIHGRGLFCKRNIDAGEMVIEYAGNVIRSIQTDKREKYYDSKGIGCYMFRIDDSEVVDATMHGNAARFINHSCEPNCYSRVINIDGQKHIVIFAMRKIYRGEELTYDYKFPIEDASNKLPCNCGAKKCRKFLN

Regarding `c1cc2cc(c1)C[n+]1ccc(c3ccccc31)NCc1ccc(cc1)CNc1cc[n+](c3ccccc13)C2`, the Potency is 126 µM (active).
